Results filed as inconclusive are left out. A call without a number means that no potency is given here. A number with no mark means an inactive call. Active and inactive are the calls of the source. The call rests on the fitted dose curve; in most records, active means well fitted curve in the direction sought with a large enough effect; inconclusive means small, poorly fitted or top-dose-only effect, or another doubt; inactive means no such curve, though single readings can be large; an effect the other way counts as inactive or inconclusive.
Each compound was assayed against Cellular tumor antigen p53 (Homo sapiens) (UniProt P04637) (assay: Primary qHTS for small molecule compounds that upregulate eGFP-tagged delta133p53alpha (in N-terminal) cells. (AID 2060322; further: nearly all actives have a fitted effect of over 75% in size)). Conditions: NCI-H358 eGFP-delta133p53alpha fluorescence, 24 h; activation: active compounds read high.
Cellular tumor antigen p53 (Homo sapiens), sequence (P04637 whole entry, looked up): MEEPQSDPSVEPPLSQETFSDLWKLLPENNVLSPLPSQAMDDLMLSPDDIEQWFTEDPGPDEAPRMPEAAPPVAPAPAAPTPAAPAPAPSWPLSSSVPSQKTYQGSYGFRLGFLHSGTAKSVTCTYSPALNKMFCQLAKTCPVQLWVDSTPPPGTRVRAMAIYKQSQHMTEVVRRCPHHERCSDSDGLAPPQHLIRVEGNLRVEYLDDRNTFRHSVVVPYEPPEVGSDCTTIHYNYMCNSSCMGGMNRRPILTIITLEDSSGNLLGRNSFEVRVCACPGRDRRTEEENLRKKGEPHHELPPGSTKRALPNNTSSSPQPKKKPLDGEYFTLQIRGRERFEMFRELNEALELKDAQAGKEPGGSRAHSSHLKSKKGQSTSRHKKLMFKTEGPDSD
Summary of the method: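 NCI-H358 cells pre-induced 24 h with 10 ng/ml doxycycline to express N-terminal eGFP-delta133p53alpha, then dosed 24 h at 37C without doxycycline; fixed, Hoechst-stained, GFP intensity by laser scanning cytometry, normalized to DMSO (0%) and 57.5 uM 5-azacytidine (100%).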

Row | Compound | activation
1 | Cc1noc(=O)c2ccc(NC(=O)C(O)(CC(C)(C)c3cccc4c3OCC4)C(F)(F)F)cc12 (centres undefined) | 19.7%
2 | C[C@@H]1O[C@@H](O[C@H]2CC[C@@]3(C)C(CC[C@]4(C)C3CC=C3[C@@H]5CC(C)(C)CC[C@]5(C(=O)O[C@@H]5O[C@H](CO)[C@@H](O)[C@H](O)[C@H]5O)CC[C@]34C)[C@]2(C)CO)[C@H](O)[C@H](O[C@@H]2O[C@H](CO)[C@@H](O)[C@H](O)[C@H]2O)[C@H]1O (some centres undefined) | -6.11%
3 | C=C1CCC2[C@](C)(CCC[C@]2(C)C(=O)O)[C@H]1CC/C(C)=C/C(=O)OC (some centres undefined) | 17.9%
4 | CC(C)(C)Oc1ccc(OCC2Cc3ccccc3CN2C(=O)c2cccc3ccccc23)cc1 (centres undefined) | -10.5%

The compounds below were run against Aldehyde dehydrogenase, mitochondrial (Homo sapiens) (UniProt P05091) (assay: qHTS for Inhibitors of the Aldehyde Dehydrogenase Family (ALDH2) Primary screen (AID 2061308; further: nearly all actives have a fitted effect of over 55% in size)). Conditions: ALDH2 enzyme inhibition qHTS, 1536-well; series mostly up to 56 µM.

Row | Compound | activity change, negative = inhibition | Potency
5 | C[C@@H]1O[C@@H](O[C@H]2[C@H](OC(=O)[C@]34CCC(C)(C)C[C@H]3C3=CCC5[C@@]6(C)C[C@H](O)[C@H](O[C@@H]7O[C@H](CO[C@@H]8OC[C@H](O)[C@H](O)[C@H]8O)[C@@H](O)[C@H](O)[C@H]7O)C(C)(C)C6CC[C@@]5(C)[C@]3(C)C[C@H]4O)OC[C@@H](O)[C@@H]2O)[C@H](O)[C@H](O[C@@H]2OC[C@](O)(CO)[C@H]2O)[C@H]1O[C@@H]1OC[C@H](O)[C@H](O[C@@H]2OC[C@@H](O)[C@H](O)[C@H]2O)[C@H]1O (some centres undefined) | -4.16% [at 11.2 µM] | 
6 | COC12CC3C(C(C)C1=CC(=O)O2)C(O)C(OC(C)=O)C1C(C)(C)C(OC(C)=O)CCC31C (centres undefined) |  | inactive
7 | O=C(Nc1ccc(N(Cc2ccsc2)C(=O)Cn2nnc3ccccc32)cc1)C1CC1 |  | inactive
8 | O=S(=O)(c1ccc(Cl)cc1)N1CCN(c2ccnc3cc(Cl)ccc23)CC1 |  | inactive
9 | CC1(C)C2CC=C(COC3OC(COC4OCC(O)(CO)C4O)C(O)C(O)C3O)C1C2 (centres undefined) |  | inactive
10 | CC(C)(O)c1ccc2c(c1)C(O)C[C@H]1[C@](C)(C(=O)O)CCC[C@]21C (some centres undefined) |  | inactive
11 | Cc1ccccc1C(=O)N1CC/C(=N\OS(=O)(=O)O)c2ccc(Cl)cc21 |  | inactive
12 | C[C@H](N)C(=O)N[C@@H](Cc1ccc(O)cc1)C(=O)N1CCC[C@H]1C(=O)NCC(=O)N[C@@H](CCCCN)C(=O)N[C@@H](Cc1ccccc1)C(N)=O | 4.44% [at 11.2 µM] | 
13 | C=C1C(=O)O[C@H](CCC)[C@H]1C(=O)O |  | inactive
14 | CCOC(=O)c1cnn(-c2ccccc2)c1NC(=O)c1cc2nc(-c3ccco3)cc(C(F)(F)Cl)n2n1 |  | inactive
15 | O[C@@](Cc1ncc(CC2(C(F)(F)F)CC2)[nH]1)(c1ccc(-n2cccn2)cc1)C(F)(F)F |  | inactive
16 | [N-]=[N+]=N[C@]1(CO)O[C@@H](n2ccc(=O)[nH]c2=O)[C@@H](O)[C@@H]1O |  | inactive
17 | O=C(OC[C@H]1O[C@H](O[C@]2(CO)O[C@H](CO)[C@@H](O)[C@@H]2O)[C@H](O)[C@@H](O)[C@@H]1O)c1ccc(O)cc1 |  | inactive
18 | N#CCc1ccc(O)cc1O[C@@H]1O[C@H](CO)[C@@H](O)[C@H](O)[C@H]1O |  | inactive
19 | CC1CCC2C(=CCC(O)C2(C)C)C1(C)Cc1c(O)cc(CO)c(C=O)c1O (centres undefined) |  | inactive
20 | CC(=O)OC1C(O)CC2(C)C(CCC(C)C23Cc2c(O)cc(CO)c(C=O)c2O3)C1(C)C (centres undefined) |  | inactive
21 | C[C@@H]1CC[C@]2(C)C3(C)CC[C@@]2(OC3=O)[C@@]12C[C@H](c1ccoc1)OC2=O |  | inactive
22 | C[C@@]12CC3(S(=O)(=O)O)OC(O1)[C@]1(COC(=O)c4ccccc4)[C@H]3C[C@]21O[C@@H]1O[C@H](CO)[C@@H](O)[C@H](O)[C@H]1O |  | inactive
23 | CC(C)C1(O[C@@H]2O[C@H](CO)[C@@H](O)[C@H](O)[C@H]2O)CC=C(CO)CC1 (some centres undefined) |  | inactive
24 | C[C@@H]1O[C@@H](O[C@H]2[C@@H]3C=CO[C@@H](O[C@@H]4O[C@H](CO)[C@@H](O)[C@H](O)[C@H]4O)[C@@H]3[C@@]3(CO)O[C@@H]23)[C@H](O)[C@H](OC(=O)/C=C/c2ccc(O)cc2)[C@H]1OC(=O)/C=C/c1ccc(O)cc1 |  | inactive

Row | Compound | activity change, negative = inhibition | Potency
25 | C=C1CCC2C(C)(C)C(O)CCC2(C)C1CCC(C)CCOC(=O)CCC(=O)O (centres undefined) |  | inactive
26 | COc1cc(/C=C/c2ccccc2)c(C(=O)O)c(O)c1CC=C(C)C |  | inactive
27 | O=C(C[C@@H]1C(C(=O)O)=CO[C@@H](O[C@@H]2O[C@H](CO)[C@@H](O)[C@H](O)[C@H]2O)/C1=C\CO)OCCc1ccc(O)cc1 |  | inactive
28 | COc1cc(/C=C/C(=O)O[C@@H]2C[C@@](O)(C(=O)O)C[C@@H](O)[C@@H]2O)ccc1O |  | inactive
29 | COC1CC/C=C(\C)C(=O)Nc2cc(O)cc(c2)CC(C)CC(OC)C(O)C(C)/C=C(\C)C1OC(N)=O (centres undefined) |  | inactive
30 | C=C1C(OC(C)=O)CCC2(C)CCC(C(C)(C)O)CC12 (centres undefined) |  | inactive
31 | CC1(C)CC[C@]2(C(=O)O[C@@H]3O[C@H](CO[C@@H]4O[C@H](CO)[C@@H](O)[C@H](O)[C@H]4O[C@@H]4O[C@H](CO)[C@@H](O)[C@H](O)[C@H]4O)[C@@H](O)[C@H](O[C@@H]4O[C@H](CO)[C@@H](O)[C@H](O)[C@H]4O)[C@H]3O)CC[C@]3(C)C(=CCC4[C@@]5(C)CC[C@@H](O)[C@@](C)(C(=O)O[C@@H]6O[C@H](CO)[C@@H](O)[C@H](O)[C@H]6O)C5CC[C@]43C)[C@@H]2C1 (some centres undefined) | 5.56% [at 11.2 µM] | 
32 | C=CC(C)(C)C12Nc3c(ccc4c3OC(C)(C)C=C4)C1(O)CC1C(=O)N3CCCC3C(=O)N12 (centres undefined) |  | inactive
33 | C[C@@H]1O[C@@H](O[C@H]2[C@H](OC(=O)[C@]34CCC(C)(C)C[C@H]3C3=CCC5[C@@]6(C)C[C@@H](O)[C@@H](O[C@@H]7O[C@H](CO)[C@@H](O)[C@H](O)[C@H]7O)[C@@](C)(CO)C6[C@H](O)C[C@@]5(C)[C@]3(C)CC4)OC[C@H](O)[C@@H]2O)[C@H](O)[C@H](O[C@@H]2OC[C@](O)(CO)[C@H]2O)[C@H]1O[C@@H]1OC[C@@H](O)[C@H](O[C@H]2O[C@H](C)[C@@H](O)[C@H](O)[C@@H]2O)[C@H]1O (some centres undefined) | 9.79% [at 11.2 µM] | 
34 | CC(C)C1CCC(CO)=CC1/C=C(\CO)C(=O)OCC1(O)CCC(C(C)C)C2C=C(C(=O)O)COC(=O)C21 (centres undefined) |  | inactive
35 | C=C1C(O)CC2C(C(=O)O)=COC(O[C@@H]3O[C@H](COC(=O)c4ccc(O)cc4)[C@@H](O)[C@H](O)[C@H]3O)C12 (some centres undefined) |  | inactive
36 | C=C1C(=O)O[C@@H]2/C=C(/C)CC3C=C(C[C@H](OC(=O)/C(C)=C\C)[C@@H]12)C(=O)O3 (some centres undefined) |  | inactive
37 | C=C(C(=O)O)C1CC(O)C2(C)CCCC(C)(O)C2C1 (centres undefined) |  | inactive
38 | O=C(C1=CCN2c3c(cccc31)OC[C@H]2CN1CCOCC1)c1cccc2ccccc12 |  | inactive
39 | NC1CCC(Nc2cc(-c3cccc(NCc4cccc(F)c4)n3)c(Cl)cn2)CC1 (centres undefined) |  | inactive
40 | CC1CCCC(O)CC(=O)c2c(O)cc(O)cc2CC(=O)O1 (centres undefined) |  | inactive
41 | Cc1noc(=O)c2ccc(NC(=O)C(O)(CC(C)(C)c3cccc4c3OCC4)C(F)(F)F)cc12 (centres undefined) |  | inactive
42 | C[C@@H]1O[C@@H](O[C@H]2CC[C@@]3(C)C(CC[C@]4(C)C3CC=C3[C@@H]5CC(C)(C)CC[C@]5(C(=O)O[C@@H]5O[C@H](CO)[C@@H](O)[C@H](O)[C@H]5O)CC[C@]34C)[C@]2(C)CO)[C@H](O)[C@H](O[C@@H]2O[C@H](CO)[C@@H](O)[C@H](O)[C@H]2O)[C@H]1O (some centres undefined) |  | inactive
43 | C=C1CCC2[C@](C)(CCC[C@]2(C)C(=O)O)[C@H]1CC/C(C)=C/C(=O)OC (some centres undefined) |  | inactive
44 | CC(C)(C)Oc1ccc(OCC2Cc3ccccc3CN2C(=O)c2cccc3ccccc23)cc1 (centres undefined) |  | inactive

Source: PubChem BioAssay (NCATS)
